The source of these data is PubChem BioAssay (Tox21).

“And” between values parts separate entries of the source, which are not always exact repeats. Equal values may be shown once. Results filed as inconclusive are left out. The source made the active and inactive calls. Calls follow the shape of the dose curve; as a rule, active = well fitted cell-killing curve with a large enough effect in the repeat runs; inconclusive = weak or mixed curves, or effect the other way; inactive = flat fitted curve, though single readings scatter.
% is scaled to controls: 0 for no effect and ±100 for the full control effect; potency is read from the fitted curve at half-maximal effect.

This experiment can be described thus: qHTS RealTime-Glo MT Cell Viability Assay in HepG2 cells - 40 hour (AID 1224870). Also: nearly all actives have a fitted effect of over 50% in size. The following applies: RealTime-Glo luminescence; series mostly up to 76.8 µM; activity change, negative = cytotoxic: at the top concentration. An excerpt: National Center for Advancing Translational Sciences [NCATS]
NIH Chemical Genomics Center [NCGC]
U.S. Environmental Protection Agency [EPA]
National Institutes of Environmental Health Sciences [NIEHS]
National Toxicology Program [NTP]
U.S. Food and Drug Administration [FDA]
Measure of cell viability is critical in the cell-base assay. Analysis of cell viability is necessary for the characterization of cell responses to cytotoxic drugs and environmental stress. A RealTime-Glo MT Cell Viability Assay to monitor cell viability in real time of continues cell culture during 40 hours of compound treatment was used to screen Tox21 10K library compounds in HepG2 cells. The RealTime-Glo MT Cell Viability Assay is a nonlytic, homogeneous, bioluminescent method to measure cell viability in real time using a simple, plate-based method. The assay involves adding NanoLuc luciferase and a cell-permeant prosubstrate to cells in culture. Viable cells reduce the proprietary prosubstrate to generate a substrate for NanoLuc luciferase. This substrate diffuses from cells into the surrounding culture medium, where it is rapidly used by the NanoLuc Enzyme to produce a luminescent signal. The signal correlates with the number of viable cells, making the assay well suited for cytotoxicity studies.
Tox21 Assay Protocol Summary:
The mixture of HepG2 cell suspension and reagents were dispensed at 600cells/6 ul/well in 1536-well tissue culture treated black solid bottom plates using a Multidrop dispenser. After the assay plates were incubated at a 37 C/5% CO2 incubator for 5 hours, 23 nL of compounds dissolved in DMSO, positive and negative controls was transferred to the assay plate by a pintool work station. The plates were incubated at 37 C for 40 hours. The luminescence intensity were measured at 0h, 8h, 16h, 24h, 32h and 40h time points using ViewLux plate reader during compound treatment.
(qHTS replaces the single test concentration by a dilution series.)
`Cc1cccc(C(=O)O)c1O`: the “activity change, negative = cytotoxic” value is 1.37% [at 35.3 µM] (inactive).
Still for that read-out and setting: for `O=S(=O)(O)c1ccccc1/C=C/c1ccc(-c2ccc(/C=C/c3ccccc3S(=O)(=O)O)cc2)cc1` the value was 3.81% (inactive).
On to `O=C(O)Cc1ccccc1Nc1c(Cl)cccc1Cl`, for which the Potency result is “inactive”.
As to `CCOc1ccc2ccccc2c1C(=O)N[C@@H]1C(=O)N2[C@@H]1SC(C)(C)[C@@H]2C(=O)O`, the “activity change, negative = cytotoxic” value was 1.5% [at 35.3 µM] (inactive).
On to `CCCCC/C=C\C/C=C\CCCCCCCC(=O)O`, for which the Potency result was “inactive”.
Turning to `O=C(O)Cc1ccc2c(c1)C(=O)c1ccccc1CO2`, the “activity change, negative = cytotoxic” value was 5.2% [at 35.3 µM] (inactive).
For `C[C@H]1NCc2cc(-c3ccc4c(=O)c(C(=O)O)cn(C5CC5)c4c3OC(F)F)ccc21`, the activity change, negative = cytotoxic was -10.9% [at 15.8 µM] (inactive).
Same read-out and setting: the figure for `Nc1ccc(Oc2ccc(Cl)cc2)cc1` is 2.36% (inactive).
Still for that read-out and setting: the figure for `S=c1nccc[nH]1` is -5.76% (inactive); for `Cc1ccc(C(C)C)cc2c(C)ccc1-2` it is -0.647% [at 35.3 µM] (inactive).
The same measure, in the same setting: for `CC[C@H](C)COC(=O)/C=C/c1ccc(N=Cc2ccc(OC)cc2)cc1` the value was 6.52% (inactive); for `Cc1cc(=O)oc2cc(O)cc(O)c12`, 5.68% (inactive).
For `COc1ccc2c(c1)c(CC(=O)OC/C=C(\C)CC/C=C(\C)CCC=C(C)C)c(C)n2C(=O)c1ccc(Cl)cc1`, the “activity change, negative = cytotoxic” value was 0.287% [at 35.3 µM] (inactive).
Still for that read-out and setting: for `CC(C)NC[C@@H](O)COc1ccc(CC(N)=O)cc1` the value was -0.557% [at 35.3 µM] (inactive); for `CCCNCCC`, 0.249% (inactive).
The same measure, in the same setting: for `Cc1c2ccccc2c(C)c2c1ccc1ccccc12` the value was 18% (inactive); for `C#C[C@]1(O)CC[C@H]2[C@@H]3[C@H](C)CC4=C(CCC(=O)C4)[C@H]3CC[C@@]21C`, -5.26% [at 35.3 µM] (inactive).
Take `CCCCC(CC)COC(=O)CCCCC(=O)OCc1ccccc1` (stereo not given): the “activity change, negative = cytotoxic” value is -2.51% (inactive).
The same measure, in the same setting: the figure for `O=C(O)CCN(C1(C(=O)NO)CCCC1)S(=O)(=O)c1ccc(Oc2ccc(F)cc2)cc1` is 3.23% (inactive); for `OC[C@@H](O)[C@@H](O)CO` it is -0.0302% (inactive); for `O=C1OC2(c3ccc(O)cc3Oc3cc(O)ccc32)c2ccc(N=C=S)cc21` it is -28.6% (inactive).
Still for that read-out and setting: the figure for `COC(=O)c1ccccc1OC` is 0.987% (inactive).
The same measure, in the same setting: the figure for `C[Si](Cl)(c1ccccc1)c1ccccc1` is 0.355% (inactive); for `NC[C@H]1O[C@H](O[C@H]2[C@H](O[C@@H]3O[C@H](CO)[C@@H](O)[C@H]3O)C(O)[C@H](N)C[C@@H]2N)[C@H](N)[C@@H](O)[C@@H]1O` (stereo not given in full) it is 0.986% [at 6.97 µM] (inactive).
For the molecule `CCCCCCCCCCCCCC[N+](C)(C)C`, the Potency was 7.5 µM (active) and 17.4 µM (active) and 23.9 µM (active).
Take `CNc1ccc([N+](=O)[O-])cc1`: the “activity change, negative = cytotoxic” value is -0.27% (inactive).
The same measure, in the same setting: for `O=C(c1ccc(O)c(O)c1)c1ccc(O)cc1O` the value was -8% (inactive).
Take `Cc1ccc(-c2ccccc2)cc1`: the “activity change, negative = cytotoxic” value is 0.0588% (inactive).
For `CCCCC(CC)CN1CN(CC(CC)CCCC)CC(C)(N)C1` (stereo not given), the Potency is 21.3 µM (active).
On to `CCN1C(=O)c2ccccc2C1Nc1ccc(OCCN2CCCCC2)cc1` (stereo not given), for which the “activity change, negative = cytotoxic” value is 0.46% [at 35.3 µM] (inactive).
Still for that read-out and setting: the figure for `Nc1ccc(NCCO)c([N+](=O)[O-])c1` is -4.5% (inactive); for `O=C(O)c1cc(-c2ccc(F)cc2F)ccc1O` it is 0.62% [at 35.3 µM] (inactive).
Still for that read-out and setting: for `Cc1nc2n(c(=O)c1CCN1CCC(c3noc4cc(F)ccc34)CC1)CCCC2` the value was 0.681% [at 35.3 µM] (inactive); for `CC(=O)c1ccc(C(C)=O)cc1`, 8.12% (inactive); for `Cc1ccc(O)c(O)c1`, -5.27% (inactive).
Still for that read-out and setting: for `OCC(F)(F)F` the value was -3.43% (inactive); for `Sc1nc2ccccc2s1`, -0.977% (inactive); for `CC1(C)CCC[C@]2(C)[C@H]3CCO[C@]3(C)CC[C@@H]12`, 0.0074% (inactive).
As to `CCCCCCCCCCCC(=O)OCC(C)OC(=O)CCCCC(=O)O` (stereo not given), the “activity change, negative = cytotoxic” value is -12.6% [at 35.3 µM] (inactive).
Same read-out and setting: the figure for `CC1=CCC(=C(C)C)CC1` is -2.91% (inactive).
